Assay outcomes as filed in PubChem BioAssay.
This is a sample that favours compounds with a hit; in the whole collection about 17% have one here.
DT40 TDP1 no CPT – qHTS for Inhibitors of human tyrosyl-DNA phosphodiesterase 1 (TDP1): qHTS in cells in absence of CPT. DT40 Tdp1-/- hTDP1 cells, no CPT, ATP luminescence, 48 h. Potency, µM (top dose mostly 46.2 µM), usual class: inhibitors. 420,000 compounds, 15% hits; further: nearly all actives have a fitted effect of over 55% in size
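Seeded 400 DT40-hTDP1 cells/well (vehicle DMSO, no 20 nM CPT); pinned compounds; ≥48 hr at 37 °C; CellTiter-Glo luminescence as viability measure.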
HepG2 viability – HepG2 cytotoxicity, counter-screen for TGF-b inhibitors | AID 588856 | HepG2 CAGA-GFP viability, ATP luminescence, 18 h | 410,000 compounds, 0.76% hits | Potency, µM (titrated, usually from 46.1 µM), hits mostly cytotoxic
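HepG2 CAGA-GFP cells (1000/well, DMEM with 1% FBS) received compound, then TGF-beta at 500 pg/mL final, and were incubated 18 hours at 37 degrees C. Viability was read by CellTiter-Glo luminescence. Media-only wells were set as complete cell-killing and DMSO as no toxicity.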
TGFb SMAD3 inh – inhibitors of TGF-b signaling | HepG2 CAGA-GFP TGF-b/SMAD3 reporter, GFP fluorescence, 18 h; TGF-beta stimulated, 500 pg/mL final | Potency, µM (titrated, usually from 46.1 µM), usual class: inhibitors | 410,000 compounds, 1.2% hits; further: nearly all actives have a fitted effect of over 65% in size
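TGF-beta reporter screen: HEPG2 CAGA-GFP, 1% FBS, 500 pg/mL TGF-beta final, 18 h; per-cell GFP summed per well; curves fitted and categorized by class.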
ATXN viability – cell viability loss in ATXN counter-screen; S2 cells (HEK-293 line with an ATXN2-luciferase reporter) viability, CellTiter-Fluor protease fluorescence, 24 h; Potency, µM (top dose mostly 56.7 µM), most hits filed as cytotoxic; 400,000 compounds, 0.49% hits; further: nearly all actives have a fitted effect of over 40% in size
TDP1 cell CPT – growth inhibition of DT40 Tdp1-/-;hTDP1 cells with camptothecin (screen for TDP1 inhibitors). chicken DT40 Tdp1-/-;hTDP1 cells + 20 nM CPT, ATP luminescence, 48 h. Potency, µM (highest dose often 46.2 µM), most hits filed as inhibitors. 420,000 compounds, 12% hits. AID 686979; further: nearly all actives have a fitted effect of over 55% in size
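Chicken DT40 Tdp1-/- cells complemented with human TDP1, 400 cells/well, exposed to compounds plus 20 nM camptothecin for at least 48 h at 37 C; viability read as ATP content by CellTiter-Glo luminescence.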
ATXN2 expr inh – ATXN2 expression inhibition; HEK-293 ATXN2-luciferase reporter, luminescence, 24 h; Potency, µM (series often up to 57 µM), most hits filed as inhibitors; 360,000 compounds, 0.72% hits; AID 1745845; further: nearly all actives have a fitted effect of over 55% in size
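qHTS (up to 57 uM final) was run with 24 h compound exposure of reporter cells at 37 °C. Each well was multiplexed: SteadyGlo luminescence measured ATXN2-luciferase expression after a fluorogenic Gly-Phe-AFC viability readout (25 uM final).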
Of the large screens only hits and unclear results are named; the others gave an inactive call. The call rests on the fitted dose curve; in most records, active means well fitted curve in the direction sought with a large enough effect; inconclusive means small, poorly fitted or top-dose-only effect, or another doubt; inactive means no such curve, though single readings can be large; an effect the other way counts as inactive or inconclusive.

CCCN1CCC(=O)N([C@H](CSc2ccc(Br)cc2)Cc2ccccc2)CC1	DT40 TDP1 no CPT inconclusive, TGFb SMAD3 inh inconclusive, ATXN viability inconclusive, TDP1 cell CPT inconclusive
CCCCN(C=O)c1c(CC)nc2ccc(C(=O)NCc3ccc4c(c3)OCO4)cn12	DT40 TDP1 no CPT inconclusive, TDP1 cell CPT inconclusive
COc1ccc(C(=O)N2CCC3(CCN(CC(C)C)CC3)CC2)cc1	none (no result: HepG2 viability, TGFb SMAD3 inh, ATXN viability, ATXN2 expr inh)
Cc1cccc(OCC(=O)N/N=C/CC(C)c2ccccc2)c1C (stereo unspecified)	none
CC(O)c1ccc(Oc2cnccn2)cc1 (stereo unspecified)	none
CCOC(=O)c1c(NC(=O)CSc2cn(CCNC(=O)c3ccc(OC)c(OC)c3)c3ccccc23)sc2c1CCCC2	DT40 TDP1 no CPT 2.9µM, TGFb SMAD3 inh inconclusive, ATXN viability inconclusive, TDP1 cell CPT 7.3µM
O=C(c1ccc2c(=O)n(-c3ccccc3)c(=O)[nH]c2c1)N1CCCCC1	DT40 TDP1 no CPT inconclusive, TDP1 cell CPT inconclusive
O=C(COC(=O)c1ccc[n+]([O-])c1)Nc1ccc([N+](=O)[O-])cc1Cl	none
CCCc1nc2ccccc2c(C(=O)OCC(=O)Nc2c(C)n(C)n(-c3ccccc3)c2=O)c1CC	DT40 TDP1 no CPT 16.4µM, TDP1 cell CPT inconclusive
O=C(Cc1ccc([N+](=O)[O-])cc1)N1N=C2CCCCC2C1(O)C(F)(F)F (stereo unspecified)	DT40 TDP1 no CPT inconclusive
O=S(=O)(CCN1CCOCC1)c1ccc(OC(F)(F)F)cc1	none
COc1ccc(CNC(=O)COc2ccc(C(=O)c3ccc(F)cc3)cc2)cc1	DT40 TDP1 no CPT 4.61µM, TGFb SMAD3 inh inconclusive, TDP1 cell CPT 2.59µM
Cc1cc(F)ccc1N1CCC(N2CCN(C(C)C)C(CCO)C2)CC1 (stereo unspecified)	DT40 TDP1 no CPT 23µM, TDP1 cell CPT inconclusive
Cc1ccc(NC(=O)C(=O)NCC(c2cccnc2)N2CCOCC2)cc1Cl (stereo unspecified)	DT40 TDP1 no CPT inconclusive, ATXN viability inconclusive, TDP1 cell CPT inconclusive
CC(=O)CCc1ccc(OCC(=O)Nc2cccc(S(=O)(=O)N(C)c3ccccc3)c2)cc1	DT40 TDP1 no CPT inconclusive
CCCOc1ccc([N+](=O)[O-])cc1C1NC(=S)NC(c2ccccc2)=C1C(=O)OCC (stereo unspecified)	DT40 TDP1 no CPT 21µM, ATXN viability inconclusive, TDP1 cell CPT inconclusive
CCOc1ncccc1C(=O)Nc1cccc(-c2nnc3n2CCCCC3)c1	DT40 TDP1 no CPT inconclusive
COc1ccccc1C(=O)COC(=O)c1cc([N+](=O)[O-])ccc1N1CCOCC1	DT40 TDP1 no CPT inconclusive, TDP1 cell CPT inconclusive
COc1cc(C2CC(=O)C3=C(C2)Nc2ncnn2C3c2cccs2)cc(OC)c1OC (stereo unspecified)	none
COc1ccc(-c2csc(NC(=S)NC(=O)/C=C/c3ccco3)n2)cc1Br	DT40 TDP1 no CPT 3.7µM, TDP1 cell CPT 1.8µM, ATXN2 expr inh inconclusive
CCn1c(=O)cc(OCC(=O)N2CCN(c3cccc(C)c3C)CC2)c2ccccc21	DT40 TDP1 no CPT 7.3µM, TDP1 cell CPT 9.2µM
O=C(c1ccc2c(c1)CCN2S(=O)(=O)c1ccccc1)N1CCN(c2ccc(F)cc2)CC1	DT40 TDP1 no CPT 15µM, TGFb SMAD3 inh inconclusive, TDP1 cell CPT 23µM
CCOCCCN(Cc1ccco1)S(=O)(=O)c1csc(C(N)=O)c1	none
CN(C)S(=O)(=O)c1ccc(Cl)c(NC(=O)CSc2nc3ccccc3c(=O)n2CCCN2CCOCC2)c1	DT40 TDP1 no CPT 26µM, TDP1 cell CPT inconclusive
CCOC(=O)N1CCN(C(=O)c2oc3ccc(S(=O)(=O)N4CCCCCC4)cc3c2C)CC1	DT40 TDP1 no CPT 13µM, TDP1 cell CPT 15µM
COc1ccc(OC)c(CN2C(=O)c3ccccc3C2c2nnnn2C(C)C)c1 (stereo unspecified)	DT40 TDP1 no CPT inconclusive, TDP1 cell CPT inconclusive (no result: HepG2 viability, TGFb SMAD3 inh)
Cc1ccc(Cl)cc1-n1ncc2c(NC3CCCCC3)ncnc21	DT40 TDP1 no CPT 15µM, TGFb SMAD3 inh inconclusive, ATXN viability inconclusive, TDP1 cell CPT 9.2µM, ATXN2 expr inh inconclusive
O=C(COC(=O)c1ccc2ccccc2n1)Nc1cccc(S(=O)(=O)NC2=NCCCCC2)c1	none (no result: ATXN2 expr inh)
CCOC(=O)c1c(NC(=O)C(C)Sc2cn(CCNC(=O)c3ccc(OC)c(OC)c3)c3ccccc23)sc2c1CCC2 (stereo unspecified)	DT40 TDP1 no CPT inconclusive, TDP1 cell CPT 21µM
CCC(CC)N1CCN(C(=O)c2cc(OC)c(OC)c(OC)c2)CC1	none
O=C(Nc1nnc(-c2ccccc2Cl)o1)c1ccco1	DT40 TDP1 no CPT inconclusive, TDP1 cell CPT inconclusive
CN(C)c1ccc(CNS(=O)(=O)c2csc(C(N)=O)c2)cc1	DT40 TDP1 no CPT 7.3µM, TDP1 cell CPT 23µM (no result: ATXN2 expr inh)
CCOC(=O)c1sc(N(Cc2ccccc2)C(=O)COC(=O)c2ccccc2O)nc1C	DT40 TDP1 no CPT inconclusive
O=C(OCc1cn([C@@H]2CN(Cc3cccs3)[C@@H](c3ccccc3)C[C@H]2O)nn1)c1ccccc1	none
COc1cc(SC)ccc1C(=O)OCc1nc2ccsc2c(=O)[nH]1	DT40 TDP1 no CPT 9.2µM, TDP1 cell CPT 8.2µM
COc1ccc(S(=O)(=O)N(C)CC(=O)NC2CC2)cc1	HepG2 viability 18µM
CCOc1ccc(-c2c(C)nn3c(C)c(C(=O)Nc4ccccc4C(=O)OC)cnc23)cc1OCC	TDP1 cell CPT inconclusive
Cc1cccc(Cl)c1NC(=S)N1CCN(c2ccc([N+](=O)[O-])cn2)CC1	DT40 TDP1 no CPT 26µM, TDP1 cell CPT inconclusive
C=CCC(NCc1ccccc1)c1ccc(C)o1 (stereo unspecified)	DT40 TDP1 no CPT inconclusive, ATXN viability inconclusive, TDP1 cell CPT inconclusive
O=C(Nc1cccc(C(F)(F)F)c1)c1cccnc1N1CCN(c2ccccc2)CC1	DT40 TDP1 no CPT 18µM, TGFb SMAD3 inh inconclusive, TDP1 cell CPT inconclusive
C(=C\c1nc2ccccc2[nH]1)/c1ccccc1	DT40 TDP1 no CPT 16µM, HepG2 viability 10µM, TDP1 cell CPT 15µM, ATXN2 expr inh inconclusive
CC1=C(C(=O)NC2CCCc3c2cnn3-c2ccc(F)cc2F)OCCO1 (stereo unspecified)	DT40 TDP1 no CPT 4.11µM, TDP1 cell CPT 20.6µM
CCCNC(=O)c1ccc2c(c1)sc1nc(-c3ccc(C)cc3)cn12	DT40 TDP1 no CPT 5.8µM, TDP1 cell CPT 5.8µM (no result: ATXN viability, ATXN2 expr inh)
COc1ccc(CNS(=O)(=O)c2ccc(F)c(C(=O)Nc3c(C)cc(C)cc3C)c2)cc1	none
